# M1 ag parental – nonselective activator or artifact in parental CHO-K1 cells; Fluo-8 calcium fluorescence; scaled to maximal ATP response, vehicle zero; activation, % at 3 µM; 0.48% of 360,000 active; AID 602248; in the data active = activation above about 15%;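 note: untransfected CHO-K1 host cells lacking M1 receptor as counterscreen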
# ANO1 block – inhibitors of mouse TMEM16A calcium-activated chloride channel; normalized B-score (activity score, 25-100; higher = stronger inhibition) at 10 µM; HEK293 TMEM16A/YFP iodide influx fluorescence, ionomycin; 1.2% of 310,000 active; Q8BHY3;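 active = ratio plate-corrected score three or more library SD toward inhibition, starting fluorescence score within five deviations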;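 note: score derived from kinetic fluorescence span divided by baseline fluorescence per well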
# CHO-K1 Ca PAM – M1 PAM counterscreen hit in parental CHO-K1 cells | 0.02% of 360,000 active | ATP EC20, Fluo-8 calcium fluorescence; 0% at ATP EC20, 100% at ATP max | AID 602247 | activation, % at 3 µM;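 active = activation above the run cutoff, the mean activation of all test compounds plus 3 SD, cut at about 40% in these data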;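 note: peak over basal fluorescence ratio in a 140 s read after ATP addition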
# CHO-K1 Ca antag – counter-screen for M1 antagonists: effect in parental CHO-K1 cells; ATP-induced calcium, Fluo-8 fluorescence; inhibition, % at 3 µM; 0.6% of 360,000 active; AID 602250;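 active = inhibition above a per-plate cutoff, the plate's mean sample inhibition plus 3 SD, cut at about 24% in these data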;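 note: 0% = DMSO plus EC80 ATP and 100% = DMSO alone without ATP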
# TMEM16A act – activates or potentiates the mouse TMEM16A chloride channel; 0.3% of 340,000 active; HEK293 TMEM16A/YFP-H148Q/I152L, iodide quench fluorescence; hits give low values; AID 623877; B-score at 10 µM;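 active = fluorescence-ratio B-score plate-corrected deviation score at least 3 library SD below zero, with starting fluorescence score within 5 deviations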;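 note: channel opened by trigger with iodide after compound preincubation; score built on the fluorescence ratio of max minus min over baseline; more negative score means more quench and so TMEM16A activation or potentiation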
# NTR1 agonist – activates human neurotensin receptor 1. 0.17% of 330,000 active. activation, % at 20 µM. NTR1-U2OS beta-arrestin-GFP spot imaging, agonist mode;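 active = activation at or above 40% of the spot to cytoplasm intensity ratio, with at least 20 cells analyzed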;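 note: 0% = DMSO without peptide and 100% = 100 nM NTR1 peptide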
# Target sequence (P30989 whole entry, looked up): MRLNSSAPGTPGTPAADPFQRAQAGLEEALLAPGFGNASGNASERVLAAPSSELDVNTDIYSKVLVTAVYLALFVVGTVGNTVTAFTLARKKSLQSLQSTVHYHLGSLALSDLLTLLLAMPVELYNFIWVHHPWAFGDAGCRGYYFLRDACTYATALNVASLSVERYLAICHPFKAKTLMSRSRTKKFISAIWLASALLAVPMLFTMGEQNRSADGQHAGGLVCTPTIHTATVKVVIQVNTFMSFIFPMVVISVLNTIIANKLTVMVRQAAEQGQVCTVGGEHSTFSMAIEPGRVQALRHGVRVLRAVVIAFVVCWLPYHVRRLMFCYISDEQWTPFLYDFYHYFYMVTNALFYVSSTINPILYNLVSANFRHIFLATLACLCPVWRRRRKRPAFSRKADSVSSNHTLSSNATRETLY
# NTR1 ag conf – NTR1 (human) agonism, confirmed; shares compounds with NTR1 agonist; NTR1-U2OS beta-arrestin-GFP translocation imaging; activation, % at 20 µM; 38% of 480 active; AID 504550;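 active = mean activation at 20 µM of at least 40%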;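 note: 0% = DMSO without peptide and 100% = 100 nM NTR1 peptide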
# The depositor's hits bear a star; i = inactive; · = no result shown. Rows were chosen to be rich in hits. Some 2.2% of all compounds tested hit in one or more screens of this group.
SMILES,M1 ag parental,ANO1 block,CHO-K1 Ca PAM,CHO-K1 Ca antag,TMEM16A act,NTR1 agonist,NTR1 ag conf
O=C(COc1ccccc1[N+](=O)[O-])Nc1ccc(NC(=O)c2cc3ccccc3o2)cc1,1.3,i,19.3,-16.7,i,40.0*,36.4
CCCOc1ccc(/C(CC)=N/NC(=O)C2(C)CC2(Br)Br)cc1 (stereo not given),0.3,i,15.8,-12.0,i,42.0*,23.5
CC(C)(C)CNC(=O)C1(C)CCN1C(=O)c1ccccc1CCc1ccccc1 (stereo not given),-0.1,·,-1.8,11.2,·,·,·
Cc1ccc(-c2cc(-c3ccc(C)cc3O)[nH]n2)cc1,0.3,i,10.2,-5.1,i,9.9,·
Cc1sc(NC(=O)c2ccco2)nc1-c1ccc2c(c1)CC(C)N2C(=O)C1CC1 (stereo not given),7.4,i,9.2,5.0,i,71.1*,66.1*
Cc1cccc(-c2nc(Nc3cccc(O)c3)c3ccccc3n2)c1,2.4,i,1.4,-7.6,i,53.2*,26.6
O=C(Nc1ccc([N+](=O)[O-])cc1)Nc1ccc(N2CCOCC2)c2nonc12,1.0,100*,6.3,0.5,i,41.5*,64.6*
CC(C)(O)C#Cc1ccc(CNC[C@H]2O[C@@H](n3cnc4c(N)ncnc43)[C@H](O)[C@@H]2O)s1,0.6,·,7.3,-1.0,·,-0.6,·
C#CCOCCOCCOCCNc1nc(N2CCN(C(=O)CCCCCCCCCCNC(=O)[C@H](CO)n3cc(CCCSC)nn3)CC2)nc(N2CCN(C(=O)CCCCCCCCCCNC(=O)[C@H](CCCCN)n3cc(CCO)nn3)CC2)n1,-0.7,·,-15.6,12.8,i,-0.7,·
COc1ccccc1-c1noc2c1C(=O)N(Cc1cn(C3CCCC3)nn1)CC2,0.1,·,8.5,-28.1,·,·,·
Cc1cc(C)n(-c2nc(Nc3ccccc3C)nc(-n3nc(C)cc3C)n2)n1,·,i,·,·,·,48.1*,70.7*
COc1ccc(-c2nn3c(-c4ccccc4)nnc3s2)cc1,1.5,i,21.7,-2.9,i,8.9,·
Cc1ccc(NC(=O)c2nc[nH]c2C(=O)N[C@H](C)c2ccccc2)cc1,1.5,·,14.3,-7.5,i,41.3*,13.3
Cc1c(C(=O)NCc2ccccc2C(F)(F)F)sc(=O)n1Cc1ccc2c(c1)OCO2,1.1,·,18.8,-14.7,·,·,·
COCCCNC(=O)C[C@H]1C[C@H](C(=O)N2CCCCC2)[C@@]2(CCc3ccccc3)c3[nH]c4cc(CCC(=O)N(C)C)ccc4c3CCN2C1=O,-0.5,·,13.7,-11.2,·,1.1,·
COc1ccccc1-c1cn[nH]c1-c1ccc(OCc2ccccc2)cc1O,1.2,i,16.0,-12.7,i,56.8*,0.9
Cc1cc2nc(-c3ccc(Cl)cc3)c(Cc3ccsc3)n2c(C)c1Br,0.2,·,-1.6,-17.3,·,·,·
Cc1cc(C)cc(NC(=O)c2ccc(CN3CCc4ccccc4C3)cc2)c1,0.6,i,18.6,-7.6,i,2.4,·
COC(=O)C1=C(C)N(Cc2ccccc2)C(=NCc2ccccc2)N[C@H]1c1cccc(C(F)(F)F)c1,20.6*,·,1.5,15.9,i,43.7*,75.2*
Oc1ccccc1-n1c(-c2ccccc2)ccc1-c1ccccc1,0.3,i,12.1,-20.8,i,50.9*,6.2
CC1CCC(C#N)(N(C)C(=O)CSc2nnc(C3CC3)n2C2CC2)CC1 (stereo not given),0.2,·,4.2,-13.2,i,-0.4,·
COc1ccc([C@H]2CC(=O)C[C@@H](CCn3cc(Cc4ccccc4)nn3)O2)cc1,1.5,·,8.4,-17.7,·,·,·
CCSC1OC(C(COC(C)=O)OC(C)=O)C(OC(C)=O)C1NC(C)=S (stereo not given),-0.3,·,-9.0,-5.1,i,·,·
O=c1/c(=C\c2cccc(O)c2)sc2nc(-c3ccccc3)c(-c3ccccc3)n12,·,i,·,·,i,46.5*,41.5*
CC(=O)n1cc(C(C[N+](=O)[O-])SCCN)c2ccccc21 (stereo not given),0.4,i,2.5,-1.6,i,47.2*,75.9*
SMILES,M1 ag parental,ANO1 block,CHO-K1 Ca PAM,CHO-K1 Ca antag,TMEM16A act,NTR1 agonist,NTR1 ag conf
Fc1cnc(N/N=C/c2ccc(-c3ccc(Br)cc3)o2)nc1N1CCOCC1,1.2,i,6.1,-1.1,i,40.9*,24.3
O=C(Nc1ccc(S(=O)(=O)N2CCOCC2)cc1)C1CC1,0.4,i,-2.6,-4.7,i,-0.3,·
O=C(Nc1nc(-c2nc3ccccc3s2)cs1)C1COc2ccccc2O1 (stereo not given),0.4,i,5.3,-1.3,i,41.4*,-2.9
Cc1ccc(NC(=O)c2ccc(Nc3c([N+](=O)[O-])cc([N+](=O)[O-])cc3[N+](=O)[O-])cc2)cc1,11.2,i,-1.9,8.5,i,46.1*,21.5
COc1cc2ccccc2cc1C(=O)N(CCN(C)C)c1nc2c(OC)ccc(OC)c2s1,3.1,i,3.7,-5.0,i,41.5*,3.5
Cc1ccc(-c2ccc(/C=C3\C(=O)ON=C3c3ccccc3)o2)c([N+](=O)[O-])c1,-0.4,100*,19.9,-6.1,-5.65*,99.6*,85.1*
CC1CCC2(CC1)NC(=O)N(CC(=O)Nc1cccnc1Cl)C2=O (stereo not given),-0.3,·,4.5,-9.3,i,-1.5,·
Cc1ccc([C@H]2C[C@H](n3cc(-c4ccc(F)cc4)nn3)[C@@H](O)CN2CC2CCCCC2)cc1,0.1,·,13.1,-6.2,·,·,·
CCCCCCCCCCOC(=O)Cn1c(COc2ccccc2)[n+](C)c2ccccc21,0.9,i,2.1,5.0,i,30.7,·
O=C(N[C@@H](Cc1ccccc1)C(=O)OCc1ccccc1)c1nc[nH]c1C(=O)N1CCc2ccccc2C1,1.4,i,21.5,-13.2,i,48.1*,10.2
O=C(CCS(=O)(=O)c1ccccc1)Nc1ccc(-c2nc3ccccc3s2)cc1,1.0,i,18.0,-2.6,i,0.3,·
Oc1ccc(-c2nc3c4c(ncn3n2)-c2ccccc2CC42CCCC2)cc1,0.2,i,-5.2,-3.0,i,46.3*,31.9
Cc1nc2ccc(NS(=O)(=O)c3ccc(C)c(C)c3)cc2s1,6.8,i,12.1,16.1,i,2.0,·
C/C(=N\Nc1cc(-c2ccccc2)nc(-c2ccccc2)n1)c1ccc(O)c(C)c1,1.2,i,11.8,3.6,i,34.3,·
COc1ccccc1-c1cnc(C(O)c2ccc(C)cc2C)[nH]1 (stereo not given),2.2,·,14.5,-11.2,·,·,·
COc1ccc(/C=C2/SC(=S)N(Cc3ccccc3)C2=O)cc1O,0.1,i,-3.8,4.9,i,44.4*,4.5

# Screening data: PubChem, several laboratories
